Compounds without any hit were thinned out: in the full panel of roughly 79,000, 15% have a hit. Unmarked numbers belong to inactive results. Activity calls are given as the source filed them. No stated cut-off is given here; in the data, active means growth inhibition above about 70%; inactive means the rest.

This passage reports growth inhibition results from PubChem BioAssay (NCI).

Assay [1] in a line: NCI Yeast Anticancer Drug Screen. Data for the rad50 strain (AID 155).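 Further: 0% = growth of vehicle-only cultures of the same strain.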 To be noted: S. cerevisiae rad50 strain growth inhibition, hits give high values. The essentials: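 A DNA repair-deficient yeast mutant serves as the test organism; compound-induced growth inhibition is calculated against vehicle-treated cells.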
Assay [2] can be described thus: NCI Yeast Anticancer Drug Screen. Data for the mec2-1 strain (AID 157). As to conditions: S. cerevisiae mec2-1 strain, hits give high values. The essentials: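 Vehicle-treated cultures served as reference for growth inhibition of compound-exposed mec2-1 yeast.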
Assay [3] can be described thus: NCI Yeast Anticancer Drug Screen. Data for the sgs1 mgt1 strain (AID 161).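 Further: 0% = growth of cultures given vehicle only.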 As to conditions: S. cerevisiae sgs1 mgt1 strain, hits give high values. The essentials:
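Read-out: growth inhibition vs vehicle controls. Cells: mutant yeast strain deficient in DNA damage repair.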

The nature of assay [4]: NCI Yeast Anticancer Drug Screen. Data for the cln2 rad14 strain (AID 165).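 Further: 0% = growth equal to vehicle treated cultures.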 To be noted: S. cerevisiae cln2 rad14 strain, hits give high values. In a few lines: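 Each compound was tested on cln2 rad14 yeast. Inhibition of growth was calculated against vehicle-exposed controls.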
A short description of assay [5]: NCI Yeast Anticancer Drug Screen. Data for the bub3 strain (AID 167). To be noted: S. cerevisiae bub3 mutant strain, hits give high values. The essentials:
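Inhibition values come from growth of compound-treated mutant yeast normalised to vehicle-treated controls.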

Assay [6] in a line: NCI Yeast Anticancer Drug Screen. Data for the mlh1 rad18 strain (AID 175). As to conditions: S. cerevisiae mlh1 rad18 strain growth inhibition, hits give high values. In a few lines:
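Vehicle-treated cultures served as the reference for growth inhibition in a yeast strain carrying DNA damage repair alterations exposed to each compound.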

[7] abbreviates: at 5.0 µM (retest, dose inferred, filed as 0.5).
Setting [8] is: at 50.0 µM (retest, dose inferred, filed as 5.0).

Regarding `CCn1c2ccccc2n2c(=O)cc(-c3ccccc3)c(C#N)c12`, the growth inhibition was 7% in assay [1] (setting [7]); 2% in assay [1] (setting [8]); 27.1% in assay [1] (at 50.0 µM); -2% in assay [2] (setting [7]); -2% in assay [2] (setting [8]); 12.7% in assay [2] (at 50.0 µM). Further, the growth inhibition in assay [3] (setting [7]) is -12%; in assay [3] (setting [8]) it was 0%; in assay [3] (at 50.0 µM) it was 33.6%; in assay [4] (setting [7]), 7%; in assay [4] (setting [8]), -9%; in assay [4] (at 50.0 µM), 12.3%. Moreover, the growth inhibition in assay [5] (setting [7]) was 7%; in assay [5] (setting [8]), 11%; in assay [5] (at 50.0 µM), 18.4%; in assay [6] (setting [7]), -2%; in assay [6] (setting [8]), -4%; in assay [6] (at 50.0 µM), 24.4%.

As to `COc1cccc(C2c3cc4c(cc3OC(N3CCOCC3)C2C)OCO4)c1` (configuration not stated), the growth inhibition in assay [1] (setting [7]) is 25%; in assay [1] (setting [8]) it was 16%; in assay [1] (at 50.0 µM), -11.8%; in assay [2] (setting [7]), 14%; in assay [2] (setting [8]), 6%; in assay [2] (at 50.0 µM) it was -9.25%. Besides, the growth inhibition is 9% in assay [3] (setting [7]); 7% in assay [3] (setting [8]); 3.2% in assay [3] (at 50.0 µM); 11% in assay [4] (setting [7]); 6% in assay [4] (setting [8]); 8.45% in assay [4] (at 50.0 µM). For the same compound, the growth inhibition in assay [5] (setting [7]) is 26%; in assay [5] (setting [8]), 13%; in assay [5] (at 50.0 µM), 0.2%; in assay [6] (setting [7]), 20%; in assay [6] (setting [8]) it was 13%; in assay [6] (at 50.0 µM), -3.05%.

On to `COc1ccc(C(C)c2cc3c(cc2OC/C(C)=N/NC(N)=O)OCO3)cc1` (configuration not stated), for which the growth inhibition in assay [1] (setting [7]) was 61%; in assay [1] (setting [8]), 93% (active); in assay [1] (at 50.0 µM) it was 74.4% (active); in assay [2] (setting [7]), 43%; in assay [2] (setting [8]), 99% (active); in assay [2] (at 50.0 µM), 71.6% (active). Further, the growth inhibition is 41% in assay [3] (setting [7]); 87% (active) in assay [3] (setting [8]); 82% (active) in assay [3] (at 50.0 µM); 19% in assay [4] (setting [7]); 97% (active) in assay [4] (setting [8]); 19.6% in assay [4] (at 50.0 µM). Further, the growth inhibition was 58% in assay [5] (setting [7]); 99% (active) in assay [5] (setting [8]); 88.1% (active) in assay [5] (at 50.0 µM); 61% in assay [6] (setting [7]); 96% (active) in assay [6] (setting [8]); 90.3% (active) in assay [6] (at 50.0 µM).

For the compound `COc1cc(C2OC(=O)c3ccccc3S2)ccc1O` (configuration not stated), the growth inhibition in assay [1] (setting [7]) is 8%; in assay [1] (setting [8]) it was 92% (active); in assay [1] (at 50.0 µM) it was 98.7% (active); in assay [2] (setting [7]), 12%; in assay [2] (setting [8]), 98% (active); in assay [2] (at 50.0 µM) it was 98.6% (active). In addition, the growth inhibition was -4% in assay [3] (setting [7]); 74% (active) in assay [3] (setting [8]); 71.6% (active) in assay [3] (at 50.0 µM); 7% in assay [4] (setting [7]); 76% (active) in assay [4] (setting [8]); 96% (active) in assay [4] (at 50.0 µM). In addition, the growth inhibition was 5% in assay [5] (setting [7]); 84% (active) in assay [5] (setting [8]); 95.5% (active) in assay [5] (at 50.0 µM); 13% in assay [6] (setting [7]); 98% (active) in assay [6] (setting [8]); 99.5% (active) in assay [6] (at 50.0 µM).

Consider `CCOC(=O)c1ccc(NC(=O)CCl)cc1`, for which the growth inhibition was 3% in assay [1] (setting [7]); 99% (active) in assay [1] (setting [8]); 51.9% in assay [1] (at 50.0 µM); 8% in assay [2] (setting [7]); 98% (active) in assay [2] (setting [8]); 38.7% in assay [2] (at 50.0 µM). Besides, the growth inhibition in assay [3] (setting [7]) was 21%; in assay [3] (setting [8]), 98% (active); in assay [3] (at 50.0 µM), 67.5%; in assay [4] (setting [7]), 8%; in assay [4] (setting [8]), 91% (active); in assay [4] (at 50.0 µM), 28.7%. Further, the growth inhibition was 0% in assay [5] (setting [7]); 95% (active) in assay [5] (setting [8]); 40% in assay [5] (at 50.0 µM); 12% in assay [6] (setting [7]); 99% (active) in assay [6] (setting [8]); 64.2% in assay [6] (at 50.0 µM).

`Cc1cc2nc(CC(=O)c3ccc4ccccc4c3)c(=O)[nH]c2cc1C`: the growth inhibition in assay [1] (setting [7]) is -43%; in assay [1] (setting [8]) it was -24%; in assay [1] (at 50.0 µM), 94.7% (active); in assay [2] (setting [7]), -3%; in assay [2] (setting [8]), 9%; in assay [2] (at 50.0 µM), 81.4% (active). The growth inhibition in assay [3] (setting [7]) is -5%; in assay [3] (setting [8]) it was -21%; in assay [3] (at 50.0 µM), 88.3% (active); in assay [4] (setting [7]) it was -17%; in assay [4] (setting [8]), -33%; in assay [4] (at 50.0 µM) it was 80.9% (active). Besides, the growth inhibition in assay [5] (setting [7]) is 13%; in assay [5] (setting [8]) it was -19%; in assay [5] (at 50.0 µM), 89% (active); in assay [6] (setting [7]), -16%; in assay [6] (setting [8]), -28%; in assay [6] (at 50.0 µM), 96.7% (active).

For `N=C(N)SC1c2ccccc2-c2ccc(N)cc21` (configuration not stated), the growth inhibition in assay [1] (setting [7]) is 17%; in assay [1] (setting [8]), 95% (active); in assay [1] (at 50.0 µM), 98% (active); in assay [2] (setting [7]), 4%; in assay [2] (setting [8]), 75% (active); in assay [2] (at 50.0 µM), 98.4% (active). Further, the growth inhibition is -1% in assay [3] (setting [7]); 77% (active) in assay [3] (setting [8]); 98.5% (active) in assay [3] (at 50.0 µM); -4% in assay [4] (setting [7]); 81% (active) in assay [4] (setting [8]); 96.8% (active) in assay [4] (at 50.0 µM). Further, the growth inhibition in assay [5] (setting [7]) was 0%; in assay [5] (setting [8]), 86% (active); in assay [5] (at 50.0 µM), 97% (active); in assay [6] (setting [7]) it was 12%; in assay [6] (setting [8]), 95% (active); in assay [6] (at 50.0 µM) it was 97.8% (active).

Turning to `CCC(N)(CO)CO`, the growth inhibition is 7% in assay [1] (setting [7]); 67% in assay [1] (setting [8]); 3.65% in assay [1] (at 50.0 µM); 5% in assay [2] (setting [7]); 8% in assay [2] (setting [8]); 8.3% in assay [2] (at 50.0 µM). Moreover, the growth inhibition in assay [3] (setting [7]) was 2%; in assay [3] (setting [8]) it was 11%; in assay [3] (at 50.0 µM), 9.7%; in assay [4] (setting [7]), 5%; in assay [4] (setting [8]), 12%; in assay [4] (at 50.0 µM) it was 71.5% (active). Also, the growth inhibition in assay [5] (setting [7]) was 3%; in assay [5] (setting [8]), 14%; in assay [5] (at 50.0 µM), 44.1%; in assay [6] (setting [7]) it was 2%; in assay [6] (setting [8]), 8%; in assay [6] (at 50.0 µM), -30.2%.

`O=C(NNc1nc(-c2ccccc2)cs1)C(F)(F)F`: the growth inhibition in assay [1] (setting [7]) was 83% (active); in assay [1] (setting [8]), 97% (active); in assay [1] (at 50.0 µM) it was 86.8% (active); in assay [2] (setting [7]), 74% (active); in assay [2] (setting [8]), 98% (active); in assay [2] (at 50.0 µM) it was 89.7% (active). In addition, the growth inhibition was 91% (active) in assay [3] (setting [7]); 99% (active) in assay [3] (setting [8]); 87.5% (active) in assay [3] (at 50.0 µM); 50% in assay [4] (setting [7]); 91% (active) in assay [4] (setting [8]); 87% (active) in assay [4] (at 50.0 µM). Also, the growth inhibition is 97% (active) in assay [5] (setting [7]); 99% (active) in assay [5] (setting [8]); 85.7% (active) in assay [5] (at 50.0 µM); 93% (active) in assay [6] (setting [7]); 94% (active) in assay [6] (setting [8]); 91.2% (active) in assay [6] (at 50.0 µM).
